# VDR inh – blocks the human vitamin D receptor | P11473 | VDR-SRC2-3 peptide fluorescence polarization, 2 h | Potency, µM, inactives show max response, negative = inhibition, usual class: inhibitors | 400,000 compounds, 0.93% hits; further: potency means the concentration at half of the fitted maximal effect; on the % scale 0 is the no-effect control and ±100 the full control effect
# Target sequence (P11473 whole entry, looked up): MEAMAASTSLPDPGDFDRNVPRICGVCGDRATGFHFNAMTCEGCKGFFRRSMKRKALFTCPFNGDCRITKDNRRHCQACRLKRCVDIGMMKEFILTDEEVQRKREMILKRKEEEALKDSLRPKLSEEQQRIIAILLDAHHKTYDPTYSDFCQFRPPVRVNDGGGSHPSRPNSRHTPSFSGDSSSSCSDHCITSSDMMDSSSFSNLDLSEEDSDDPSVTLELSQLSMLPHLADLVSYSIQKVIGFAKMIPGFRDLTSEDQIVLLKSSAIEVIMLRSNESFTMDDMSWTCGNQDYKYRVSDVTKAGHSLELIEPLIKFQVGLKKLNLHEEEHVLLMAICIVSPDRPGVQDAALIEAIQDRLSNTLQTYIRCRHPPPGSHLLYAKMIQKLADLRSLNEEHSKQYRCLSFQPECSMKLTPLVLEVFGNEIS
#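 Inhibition of the VDR/SRC2-3 peptide interaction is quantified by fluorescence polarization. Compounds (23 nl, pintool) incubate with the reagents for 2 hours at ambient room temperature.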
# WRN helicase inh – WRN helicase (human) inhibition; Q14191; WRN helicase unwinding, fluorescent forked duplex, kinetic; Potency, µM (series often up to 114 µM), for the others: top-dose activity change, negative = inhibition, most hits filed as inhibitors; 360,000 compounds, 0.46% hits; AID 651768; further: potency means the concentration at half of the fitted maximal effect; on the % scale 0 is the no-effect control and ±100 the full control effect; nearly all actives have a fitted effect of over 55% in size
#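 Enzyme (20 nM final) and test compound sit together 15 min at room temperature before substrate addition. Substrate is a single-forked duplex oligonucleotide (100 nM) labelled with fluorophore and quencher, with 2 mM ATP; helicase unwinding raises red fluorescence, read kinetically.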
# PLK1 PBD block – blocks phosphopeptide binding to human PLK1 polo-box domain. Potency, µM, without a hit: max response, negative = inhibition, usual class: inhibitors. P53350. 360,000 compounds, 2.8% hits. Plk1 PBD binding of FITC phosphopeptide, fluorescence polarization; further: potency means the concentration at half of the fitted maximal effect; series mostly up to about 57 µM; on the % scale 0 is the no-effect control and ±100 the full control effect; nearly all actives have a fitted effect of over 65% in size
# PI5P4Ka inh – blocks human PI5P4K alpha kinase activity. P48426. AID 652105. 330,000 compounds, 1.2% hits. PI5P4Kalpha enzyme, ADP-Glo luminescence, 60 min; hits give low values. max response, %; active means max response of -50% or lower; inconclusive means between -30% and -50%; inactive means -30% or higher; further: value at the top dose of about 77 µM; on the % scale 0 is the no-effect control and ±100 the full control effect
#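 PI5P4Kalpha ADP-Glo assay; 5 microM ATP final; 60 min RT reaction; HEPES pH 7.4/EGTA/CHAPS, 5% DMSO; controls lacking substrate or enzyme; luminescent end-point.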
# FEN1 inhibitor – blocks human flap endonuclease 1. P39748. Potency, µM (doses to about 114 µM), for inactives: top-dose activity change, negative = inhibition, hits mostly inhibitors. 390,000 compounds, 0.35% hits. Recombinant FEN1 flap cleavage, fluorescence, 15 min; further: potency means the concentration at half of the fitted maximal effect; on the % scale 0 is the no-effect control and ±100 the full control effect; nearly all actives have a fitted effect of over 65% in size
# Target sequence (P39748 whole entry, looked up): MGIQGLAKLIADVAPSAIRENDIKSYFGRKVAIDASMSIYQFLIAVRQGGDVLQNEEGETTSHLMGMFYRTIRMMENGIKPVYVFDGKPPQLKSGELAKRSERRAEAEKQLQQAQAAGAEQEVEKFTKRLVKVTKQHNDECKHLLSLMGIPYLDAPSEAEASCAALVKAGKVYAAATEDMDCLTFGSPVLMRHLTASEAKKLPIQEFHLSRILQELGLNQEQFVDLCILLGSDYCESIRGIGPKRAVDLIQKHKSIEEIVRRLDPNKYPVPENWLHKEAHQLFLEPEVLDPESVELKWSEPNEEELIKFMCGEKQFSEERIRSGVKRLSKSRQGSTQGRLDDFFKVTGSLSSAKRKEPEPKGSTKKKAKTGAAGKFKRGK
#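 Recombinant FEN1 (10 nM) was preincubated with pin-transferred compounds for 15 min at room temperature, then flap DNA substrate (50 nM final) was added. Plates were read at 0 and 15 min, and normalized concentration–response data were fitted to a four-parameter Hill equation.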
# TCR activator – activators of T cell receptors. primary human leukocytes, anti-CD3, IL-2 HTRF, 48 h. Potency, µM (titrated, usually from 9.22 µM), for inactives: at the highest dose activation of IL-2 secretion, most hits filed as activators. 330,000 tested, under 10 active. AID 504894; further: % of control where 0% means no effect
#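 Compounds are tested in HTS on primary human leukocytes co-incubated with a-CD3 beads for 48 hr. IL-2 output is measured by time-resolved FRET.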
# * hit, by the source's call; u = inconclusive; x = not tested or not shown; [ ] = another dose, or the depositor's remark. Compounds with a hit are over-represented: about 3.7% of the library has one in this group of screens. Unless noted, the call rests on the fitted dose curve; in most records, active means well fitted curve in the direction sought with a large enough effect; inconclusive means small, poorly fitted or top-dose-only effect, or another doubt; inactive means no such curve, though single readings can be large; an effect the other way counts as inactive or inconclusive.
SMILES,VDR inh,WRN helicase inh,PLK1 PBD block,PI5P4Ka inh,FEN1 inhibitor,TCR activator
COC(=O)c1ccc(NC2=CC(=O)CC(C)(C)C2)cc1,-22.1%,2.8%,3.36µM*,u,3.8%,-3.8%
C/C(=N\NC(=O)c1cc2ccccc2cc1O)c1ccc(C)o1,-6.6%,-28.9%,0.6%,-60.6*,-5.5%,x
COc1ccc(-c2nc(-c3cccnc3)no2)cc1OC,6.2%,9.2%,-6.7%,-7.7,-7.0%,7.1%
O=S1OCCN1c1ccccc1 (centres undefined),0.0%,-3.1%,33.6µM*,-10.6,9.5%,0.7%
COC(=O)c1ccc(Oc2cc(C)nc(NCc3ccccc3)n2)cc1,-16.5%,-5.7%,-0.3%,0.8,-7.3%,-16.1%
CC1CC(C)(C)NC(=S)S1 (centres undefined),5.1%,3.2%,23.8µM*,0.1,1.6%,-20.9%
CC[C@H]1OC(=O)[C@H](C)[C@@H](O[C@H]2C[C@@](C)(OC)[C@@H](O)[C@H](C)O2)[C@H](C)[C@@H](O[C@@H]2O[C@H](C)C[C@H](N(C)C)[C@H]2O)[C@](C)(O)C[C@@H](C)C(=O)[C@H](C)[C@@H](O)[C@]1(C)O,-2.3%,2.9%,21.2µM*,14.9,17.4%,-3.1%
Cc1ccc(C)c(-n2sc3ccc(F)cc3c2=O)c1,20µM*,1.6%,2.12µM*,-84.7*,u,8.2%
CC(=O)N(c1ccc2oc(=O)sc2c1)S(=O)(=O)c1cccs1,89.1µM*,-15.4%,u,-17.7,-3.5%,-0.5%
Cc1ccc(CN(CC(=O)NC2CCCC2)C(=O)CSc2nnc(COc3ccccc3)o2)cc1,-16.4%,0.6%,29.9µM*,-8.4,-11.4%,4.9%[46.1 µM]
CCc1ccc(N(CC)C(=O)c2cc3c(=O)oc4ccc(C)cc4c3s2)cc1,-8.1%,x,x,x,15.0%,x
COC(=O)C1C(=O)NC(SC)=C(C#N)C1c1ccccc1 (centres undefined),7.2%,2.2%,-14.2%,8.3,6.0%,0.6%
CCCc1nnc(NC(=O)CCS(=O)(=O)Cc2ccccc2)s1,23.6%,4.5%,-18.5%,-5.2,-14.4%,1.0%
CCN(CC)N=Nc1[nH]nc2nc(C)cc(C)c12,-15.6%,-19.6%,8.44µM*,-29.9,-8.0%,6.5%
Oc1cccc(C(=S)N2CCCCC2)c1,u,3.1%[57.1 µM],10.6µM*,-16.5,0.2%,-1.6%
CC(C)C[C@H](N)c1nnc(S(=O)(=O)Cc2cccc(F)c2)o1,17.8µM*,-6.5%,u,x,-15.4%,-0.4%
CC1(C)OC2C(CO)OC(n3cnc4c(=S)nc(N)[nH]c43)C2O1 (centres undefined),x,-4.2%,u,-22.9,x,x
C[C@@H]1[C@H](c2ccccc2)OCCS(=O)(=O)N1Cc1ccccc1F,x,x,x,x,-26.8%,x
CCOCc1[nH]c(=S)[nH]c(=O)c1Cc1ccc(OCC(C)C)cc1,8.1%,-34.7%,23.8µM*,u,11.0%,-0.2%
CCOc1cc2sc(N3CCC(C(=O)Nc4ccc(C(C)C)cc4)CC3)nc2cc1Br,16.7%,x,x,x,-20.2%,x
Cc1[nH]n(-c2ccccc2)c(=O)c1-c1cccc(Cl)c1,6.6%,0.3%,-1.7%,-1.0,0.1%,1.0%
C=C(Br)COC(c1ccco1)[C@H](Cc1ccccc1)NC(=O)OC(C)(C)C (some centres undefined),x,x,x,x,-24.6%,x
CCCN1CNc2c(c(=O)[nH]c(=S)n2CCc2cc(C)cc(C)c2)C1,u,x,x,x,-17.3%,x
COc1ccc(/C(N)=N/OC(=O)CCCN2C(=O)c3ccccc3C2=O)cc1OC,u,1.0%,23.8µM*,-4.1,-5.6%,-0.7%
Cc1ccc(Cn2c(C(=O)O)c(CNCc3ccc(OC(C)C)cc3)c3ccc(C)cc32)cc1,-1.2%,x,x,x,3.0%,x
SMILES,VDR inh,WRN helicase inh,PLK1 PBD block,PI5P4Ka inh,FEN1 inhibitor,TCR activator
Cc1cc(=O)[nH]c(SCC(=O)Nc2nc(-c3ccccc3)cs2)n1,-0.4%,u,u,u,-5.7%,-4.9%
Cc1ccc(-c2cc(-c3n[nH]c(=S)o3)c3ccccc3n2)cc1,-10.8%,-13.6%,26.7µM*,-26.0,u,4.5%[46.1 µM]
Cn1nc(SCC(=O)O)sc1=S,-3.5%,2.9%,2.1%,6.0,1.0%,0.1%
O=C1C=CC(=O)C(CNc2ccc(C(=O)OCc3ccccc3)cc2)=C1,u,-28.8%,13.4µM*,-76.8*,-19.3%,1.6%
COc1cc(OC)c(/C=C/c2ccc3ccccc3[n+]2[O-])c(OC)c1,x,x,x,x,-7.5%,x
COCCCn1c(=O)c2sccc2n2c(CCCC(=O)NC3CCC(C)CC3)nnc12 (centres undefined),-0.9%,x,x,x,-10.9%,x
O=[N+]([O-])c1ccccc1N/N=C\c1ccccc1Cl,21.5%,0.2%,-5.4%,9.2,-11.3%,3.6%
CC(C)[C@H](NS(=O)(=O)c1ccc2c(c1)OCCO2)C(=O)OCC(=O)Nc1cc(Cl)ccc1Cl,79.4µM*,-25.6%,29.9µM*,-7.8,8.4%,-0.5%[46.1 µM]
COCc1nnc(NC(=O)c2cc(OC)c(OC)cc2[N+](=O)[O-])s1,-15.9%,-7.7%,29.9µM*,-9.3,-9.6%,10.0%[46.1 µM]
Cc1ccc(NC(=O)c2cc(N3C(=O)C=CC3=O)ccc2Cl)cc1C,35.5µM*,u,5.32µM*,-76.0*,5.0%,1.6%[46.1 µM]
O=C(COCc1cc(-c2ccc(F)cc2)on1)Nc1cc(Cl)ccc1O,4.1%,x,x,x,-11.8%,x
COc1ccccc1N1CCN(C(=O)CSc2nc(-c3ccc(C(C)C)cc3)no2)CC1,17.2%,x,x,x,0.2%,x
COc1ccc(C(=O)NCC(c2ccc(N(C)C)cc2)N2CCCC2)c(OC)c1 (centres undefined),8.9%,x,x,x,-3.0%,x
O=C(NC1CCN(C(=S)NCc2ccco2)CC1)NC12CC3CC(CC(C3)C1)C2,10.1%,-8.2%,29.9µM*,x,6.8%,-7.2%
O=S(=O)(CCSc1ccccn1)c1nc2ccccc2s1,u,-21.7%,6.7µM*,x,13.7%,x
CCOc1ccccc1-c1c2cc(O)c(=O)cc-2oc2cc(O)c(O)cc12,u,89.1µM*,-10.4%,-55.1*,20µM*,5.8%[46.1 µM]
CC(C)=CCOc1ccc(/C=C/C(=O)c2ccc(OCC=C(C)C)cc2OCC(=O)O)cc1,10µM*,x,x,x,x,x
Cc1noc2ncnc(N3CCCC(C(=O)NC(C)C)C3)c12 (centres undefined),5.3%,x,x,x,-6.3%,x
Cc1c(-c2ccccc2)c(=O)oc2c(CN3CCN(C)CC3)c(O)ccc12,-2.4%,x,x,x,0.6%,x
COc1cc(O)ccc1C1CC(=O)Nc2c1c(=O)nc(SCc1ccccc1C)n2C (centres undefined),6.6%,x,x,x,8.0%,x
CCOC(=O)C1=C(C)N=c2s/c(=C\c3ccc(OCC(=O)O)cc3)c(=O)n2C1c1ccc(OC(C)C)cc1 (centres undefined),50.1µM*,-21.8%,23.8µM*,-6.6,-14.0%,-1.6%[46.1 µM]
COc1cccc2sc3cc(NCc4ccc(C)o4)ccc3c(=O)c12,89.1µM*,-13.2%,-8.7%,-11.6,-24.0%,12.0%
CCn1c(CSc2nnc3ccccn23)nc2cc(C(=O)O)ccc21,u,37.3%[57.1 µM],-16.3%,-8.0,50.1µM*,-8.4%
CCOC(=O)c1ccccc1NS(=O)(=O)c1ccc(N2CCCCS2(=O)=O)cc1,11.6%,x,x,x,13.5%,x
